This note sets out measurements from PubChem BioAssay (NCI).

About 83,000 compounds went through this panel and 20% of them were active in at least one assay; those are over-represented in the sample as a whole.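 Single-dose data. Exposure time 48 hours. Values below 10 considered active.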 Unmarked numbers belong to inactive results. The source made the active and inactive calls.

Among the test systems are SK-MEL-2 melanoma; EKVX NSCLC; SN12C renal; UO-31 renal; TK-10 renal; ACHN renal; CAKI-1 renal; A498 renal; CCRF-CEM leukemia; MOLT-4 leukemia.
What all share (assay): NCI-60 one-dose screen, 48 h (100 = growth as untreated, 0 = no growth, -100 = all killed)
What all share (settings): 10 µM unless noted

For `O=C(Nc1ccccc1O)c1ccccc1Nc1ccnc(C(F)(F)F)c1`, the growth was 104% in the assay with SK-MEL-2 melanoma; 93% in the assay on EKVX NSCLC; 87.3% with SN12C renal; 66.2% in the assay on UO-31 renal; 136% with TK-10 renal; 93.8% in the assay with ACHN renal. Also, the growth with CAKI-1 renal was 98.3%; in the assay on A498 renal it was 145%; in the assay with CCRF-CEM leukemia, 84.8%; with MOLT-4 leukemia it was 74.5%.

Turning to `COc1cccc(OC)c1Oc1c(-c2nc3ccccc3s2)c(C)nn1-c1ccccc1`, the growth in the assay on SK-MEL-2 melanoma was 90.6%; in the assay on EKVX NSCLC, 71.9%; in the assay with SN12C renal, 82.6%; with UO-31 renal, 49.5%; in the assay on TK-10 renal it was 94.7%; in the assay on ACHN renal it was 72.8%. The growth with CAKI-1 renal was 44.9%; in the assay with A498 renal, 82.3%; in the assay on CCRF-CEM leukemia, 62.9%; in the assay with MOLT-4 leukemia, 51.2%.

With `CCSC1=CC(=O)c2ccccc2C1=O`, the growth is 94.2% in the assay with SK-MEL-2 melanoma; 92.8% in the assay with EKVX NSCLC; 82.8% in the assay with SN12C renal; 27% in the assay with UO-31 renal; 89% with TK-10 renal; 3.01% (active) in the assay on ACHN renal. Further, the growth with CAKI-1 renal was 32.2%; in the assay on A498 renal it was 97.8%; in the assay with CCRF-CEM leukemia, -6.88% (active); in the assay with MOLT-4 leukemia it was 5.83% (active).

For `CCOC(=O)c1c(-c2ccccc2)n2c(=O)cc(C)c3c(O)c(O)cc1c32`, the growth in the assay on SK-MEL-2 melanoma was 83.8%; in the assay with EKVX NSCLC it was 86.6%; with SN12C renal, 68.7%; in the assay with UO-31 renal it was 51.1%; in the assay on TK-10 renal, 89.2%; with ACHN renal it was 47%. The growth was 52% in the assay with CAKI-1 renal, 88.6% in the assay on A498 renal, 17.1% in the assay on CCRF-CEM leukemia and 36.1% in the assay on MOLT-4 leukemia.

Take `CC(C)CSc1oc(-c2ccccc2)nc1S(=O)(=O)c1ccccc1`: the growth in the assay on SK-MEL-2 melanoma was 95.9%; in the assay on EKVX NSCLC it was 88.8%; in the assay on SN12C renal, 95%; in the assay with UO-31 renal it was 75.7%; in the assay on TK-10 renal, 65.6%; in the assay on ACHN renal, 89.9%. Moreover, the growth was 76.7% in the assay with CAKI-1 renal, 84.9% with A498 renal, 86.9% in the assay on CCRF-CEM leukemia and 76.1% in the assay with MOLT-4 leukemia.

`CCC(C)Nc1ccc(NC(C)CC)cc1` (stereo not given): the growth in the assay with SK-MEL-2 melanoma is 91.6%; with EKVX NSCLC it was 86%; with SN12C renal, 19.8%; with UO-31 renal it was 84.4%; in the assay with TK-10 renal, 107%; with ACHN renal, 85.5%. Further, the growth in the assay on CAKI-1 renal was 96.2%; in the assay on A498 renal, 97.5%; in the assay on CCRF-CEM leukemia, 79%; in the assay with MOLT-4 leukemia, 59.1%.

`CCCCCCCCn1ccc2cc(NC(=O)Cn3cc(CN4CCCCCC4)nn3)ccc21`: the growth in the assay with SK-MEL-2 melanoma was -66.6% (active); in the assay on EKVX NSCLC, 74.1%; in the assay on SN12C renal it was 23%; in the assay with UO-31 renal, -87.6% (active); with TK-10 renal, 71.4%; in the assay on ACHN renal, -36% (active). Moreover, the growth was -39.9% (active) in the assay with CAKI-1 renal, 88.9% in the assay on A498 renal, 1.06% (active) in the assay with CCRF-CEM leukemia and -27.5% (active) in the assay with MOLT-4 leukemia.

`C=CC(=O)N1CCN(c2ccc3cccc(NC(=O)c4cnc(C)cn4)c3n2)CC1`: the growth in the assay with SK-MEL-2 melanoma is 29.7%; with EKVX NSCLC, 66.6%; in the assay on SN12C renal, 9.63% (active); in the assay with UO-31 renal, 0.645% (active); with TK-10 renal, 23.2%; with ACHN renal it was 5.43% (active). Besides, the growth in the assay with CAKI-1 renal was 4.05% (active); in the assay on A498 renal it was -12.7% (active); in the assay on CCRF-CEM leukemia it was 32.1%; with MOLT-4 leukemia it was 35.7%.

Regarding `CCN1C(=O)N(CC)C2C1NN=c1s/c(=C\c3ccccc3Br)c(=O)n12` (stereo not given), the growth was 51.1% with SK-MEL-2 melanoma; 47.7% with EKVX NSCLC; 24.8% in the assay on SN12C renal; 36.2% in the assay on UO-31 renal; 70.9% in the assay on TK-10 renal; 26.1% in the assay with ACHN renal. Moreover, the growth in the assay with CAKI-1 renal was 24.7%; in the assay with A498 renal it was -1.67% (active); in the assay on CCRF-CEM leukemia, 14.5%; in the assay with MOLT-4 leukemia it was 15.2%.

With `CCN(C(=O)N1CCN(c2cc3c(cc2F)c(=O)c(C(=O)O)cn3C2CC2)CC1)c1nc(-c2ccc(C)cc2)cs1`, the growth was -1.1% (active) with SK-MEL-2 melanoma; 14.3% in the assay on EKVX NSCLC; 5.47% (active) in the assay on SN12C renal; 5.96% (active) in the assay on UO-31 renal; 38.3% with TK-10 renal; 6.68% (active) in the assay with ACHN renal. Further, the growth with CAKI-1 renal is 7.79% (active); in the assay on A498 renal it was -2.94% (active); in the assay with CCRF-CEM leukemia it was 21.4%; with MOLT-4 leukemia, 14.3%.

`O=C(CN1C(=O)NC2NC(=O)NC21)N/N=C/c1ccc(Cl)cc1Cl` (stereo not given): the growth in the assay with SK-MEL-2 melanoma was 113%; in the assay with EKVX NSCLC, 101%; in the assay on SN12C renal, 104%; with UO-31 renal, 84.3%; in the assay on TK-10 renal, 101%; in the assay with ACHN renal, 105%. Further, the growth in the assay with CAKI-1 renal is 88.2%; in the assay on A498 renal, 112%; with CCRF-CEM leukemia, 107%; with MOLT-4 leukemia it was 105%.

Take `COc1ccc(-c2oc(=O)ccc2-c2cc(OC)c(OC)c(OC)c2)cc1O`: the growth with SK-MEL-2 melanoma was 39.9%; in the assay with EKVX NSCLC it was 49.5%; in the assay on SN12C renal it was 36.8%; in the assay with UO-31 renal it was 21.9%; in the assay on TK-10 renal, 61.6%; in the assay on ACHN renal, 56%. The growth with CAKI-1 renal is -11.6% (active); in the assay with A498 renal, -1.78% (active); in the assay with CCRF-CEM leukemia, 4.14% (active); in the assay on MOLT-4 leukemia, 20.5%.

Take `C/C(=C(/c1ccc(Cl)cc1)c1ccc(OCCCN(C)C)cc1)c1ccc(Cl)cc1`: the growth was 98.5% in the assay with SK-MEL-2 melanoma; 98.4% in the assay with EKVX NSCLC; 93.9% in the assay with SN12C renal; 72.7% in the assay on UO-31 renal; 103% in the assay with TK-10 renal; 104% in the assay on ACHN renal. In addition, the growth is 87.3% in the assay with CAKI-1 renal, 94.8% in the assay with A498 renal, 73.3% in the assay on CCRF-CEM leukemia and 71.7% with MOLT-4 leukemia.
